The text below walks through data of publication PMC5540273 (PLoS ONE, 2017).

Some test systems named below: LCK; LIMK1; LIMK2; LRRK2; LTK; LYN; MAK; MAP3K15; MAP3K1; MAP3K2; MAP3K3; MAP3K4; MAP4K2; MAP4K3; MAP4K4; MAP4K5; MAPKAPK2.
Common to all, as to conditions: concentration: 1 μM,replicates: in singlicate; n = 1
In the next experiment the test system is T1, LKB1.
T1 construct: gene STK11

The test system of the next experiment is T2, LOK.
T2 construct: gene STK10

A further experiment relates to T3, LZK.
T3 construct: gene MAP3K13
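Also: KINOMEscan kinase panel screen.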

With `O=C(Nc1cccc(Oc2ccc3nccn3n2)c1)Nc1cccc(C(F)(F)F)c1`, the “%Inh” value turned out to be 71% in the experiment on LCK; 0% in the experiment on LIMK1; 25% with LIMK2; 0% in the experiment on LKB1; 64% with LOK; 21% in the experiment on LRRK2. The “%Inh” value is 0% in the experiment on LTK; 42% in the experiment with LYN; 0% in the experiment on LZK; 38% in the experiment with MAK; 0% with MAP3K15; 17% in the experiment with MAP3K1. Further, the “%Inh” value with MAP3K2 amounted to 3%; in the experiment on MAP3K3, 10%; with MAP3K4, 30%; with MAP4K2, 0%; with MAP4K3 it was 3%; in the experiment with MAP4K4, 68%. For the same compound, the “%Inh” value is 26% in the experiment with MAP4K5 and 0% in the experiment on MAPKAPK2.
As to `Cn1ccc2ncnc(Oc3ccc(NC(=O)Nc4cnn(C(C)(C)C)c4)c(Cl)c3)c21`, the “%Inh” value is recorded as 71% in the experiment with LCK; 1% in the experiment on LIMK1; 8% in the experiment with LIMK2; 9% in the experiment with LKB1; 99.9% in the experiment on LOK; 0% in the experiment with LRRK2. Moreover, the “%Inh” value turned out to be 12% in the experiment with LTK; 71% in the experiment with LYN; 0% in the experiment with LZK; 0% in the experiment on MAK; 0% with MAP3K15; 7% in the experiment on MAP3K1. The “%Inh” value with MAP3K2 stood at 0%; with MAP3K3 it was 9%; with MAP3K4 it was 1%; in the experiment on MAP4K2 it was 4%; in the experiment on MAP4K3 it was 0%; in the experiment with MAP4K4, 52%. Further, the “%Inh” value in the experiment on MAP4K5 is reported as 0%; with MAPKAPK2, 7%.
In the case of `Cc1ccc(CC(=O)N2CCc3cc(-c4cn(C)c5ncnc(N)c45)ccc32)cc1` [GSK2634758], the “%Inh” value is listed as 38% in the experiment on LCK; 0% in the experiment with LIMK1; 0% in the experiment on LIMK2; 19% in the experiment on LKB1; 87% with LOK; 0% with LRRK2. In addition, the “%Inh” value in the experiment on LTK came to 24%; in the experiment on LYN, 23%; with LZK it was 24%; with MAK it was 4%; in the experiment with MAP3K15, 0%; in the experiment on MAP3K1, 10%. In addition, the “%Inh” value is on record as 55% in the experiment with MAP3K2; 22% in the experiment with MAP3K3; 90.3% with MAP3K4; 3% with MAP4K2; 96.7% with MAP4K3; 0% in the experiment with MAP4K4. Besides, the “%Inh” value in the experiment on MAP4K5 is 77%; with MAPKAPK2, 6%.
As to `CS(=O)c1ccc(-c2coc3ccc(-c4n[nH]c(=O)o4)cc23)cc1` (stereo not drawn), the “%Inh” value in the experiment with LCK came to 0%; in the experiment on LIMK1, 0%; in the experiment on LIMK2 it was 0%; in the experiment on LKB1, 16%; in the experiment on LOK, 99.7%; with LRRK2 it was 13%. The “%Inh” value was found to be 0% in the experiment on LTK; 16% with LYN; 2% in the experiment on LZK; 0% in the experiment on MAK; 37% in the experiment with MAP3K15; 0% in the experiment with MAP3K1. Besides, the “%Inh” value with MAP3K2 is reported as 0%; in the experiment with MAP3K3, 11%; with MAP3K4, 5%; with MAP4K2, 2%; in the experiment with MAP4K3, 1%; in the experiment with MAP4K4, 0%. The “%Inh” value in the experiment with MAP4K5 and in the experiment on MAPKAPK2 was 0% throughout.
As for `C[C@@H](Oc1cc(-n2cnc3cc(-c4ccncc4)ccc32)sc1C(N)=O)c1ccccc1Cl` [GSK479719], the “%Inh” value in the experiment with LCK is reported as 54%; with LIMK1, 31%; in the experiment with LIMK2, 0%; in the experiment with LKB1 it was 0%; in the experiment with LOK it was 99.8%; in the experiment with LRRK2 it was 4%. Moreover, the “%Inh” value in the experiment on LTK is given as 0%; with LYN, 0%; in the experiment with LZK, 0%; in the experiment on MAK, 0%; with MAP3K15, 18%; in the experiment on MAP3K1, 91.9%. For the same compound, the “%Inh” value in the experiment with MAP3K2 is 10%; with MAP3K3 it was 1%; in the experiment with MAP3K4 it was 13%; in the experiment with MAP4K2 it was 24%; with MAP4K3, 65%; in the experiment on MAP4K4, 13%. The “%Inh” value is recorded as 85% in the experiment with MAP4K5 and 0% with MAPKAPK2.
`O=C1NCCc2[nH]c(-c3ccncc3)cc21`: the “%Inh” value worked out at 9% with LCK; 5% in the experiment with LIMK1; 2% in the experiment on LIMK2; 0% with LKB1; 6% in the experiment with LOK; 31% with LRRK2. In addition, the “%Inh” value in the experiment on LTK amounted to 0%; in the experiment on LYN it was 0%; in the experiment with LZK it was 2%; with MAK it was 21%; in the experiment with MAP3K15, 85%; in the experiment with MAP3K1, 5%. Besides, the “%Inh” value in the experiment on MAP3K2 was determined as 0%; in the experiment on MAP3K3, 23%; with MAP3K4, 3%; with MAP4K2 it was 52%; in the experiment with MAP4K3, 15%; in the experiment on MAP4K4, 25%. The “%Inh” value in the experiment with MAP4K5 turned out to be 6%.
`Cc1ccn2nc(-c3ccc(F)cc3)c(-c3ccncc3)c2c1.Cl` [GW457859]: the “%Inh” value in the experiment on LCK stood at 12%; in the experiment on LIMK1, 0%; in the experiment on LIMK2, 0%; with LKB1 it was 10%; in the experiment on LOK, 0%; with LRRK2 it was 0%. Moreover, the “%Inh” value in the experiment on LTK is on record as 0%; with LYN it was 0%; with LZK, 44%; in the experiment with MAK, 17%; in the experiment with MAP3K15 it was 0%; in the experiment on MAP3K1, 0%. In addition, the “%Inh” value with MAP3K2 was found to be 0%; with MAP3K3 it was 0%; in the experiment on MAP3K4, 0%; with MAP4K2 it was 2%; with MAP4K3 it was 0%; in the experiment with MAP4K4, 14%. Also, the figures for the “%Inh” value with MAP4K5 and in the experiment with MAPKAPK2 were 0% and 15%, respectively.
On to `CC(=O)Nc1ccc(-c2cc3ncnc(SCC(=O)O)c3s2)cc1`, for which the “%Inh” value with LCK is 1%; in the experiment with LIMK1 it was 0%; in the experiment on LIMK2 it was 0%; in the experiment on LKB1, 0%; in the experiment on LOK, 5%; in the experiment with LRRK2 it was 0%. Also, the “%Inh” value is given as 0% in the experiment on LTK; 9% with LYN; 0% in the experiment with LZK; 52% in the experiment on MAK; 27% in the experiment on MAP3K15; 16% in the experiment on MAP3K1. Further, the “%Inh” value with MAP3K2 is on record as 5%; with MAP3K3, 1%; in the experiment on MAP3K4 it was 37%; in the experiment with MAP4K2 it was 17%; in the experiment with MAP4K3, 22%; in the experiment on MAP4K4, 0%. The “%Inh” value in the experiment on MAP4K5 and in the experiment on MAPKAPK2 was 0% each time.
As for `CCNCC(Cc1ccccc1)NC(=O)c1cc(Br)c(-c2ccnc3[nH]ccc23)s1.Cl.Cl` (stereo not drawn) [GSK1383280], the “%Inh” value with LCK is given as 11%; in the experiment with LIMK1, 21%; with LIMK2, 23%; with LKB1, 0%; with LOK, 0%; in the experiment on LRRK2, 0%. For the same compound, the “%Inh” value in the experiment on LTK is 0%; with LYN it was 0%; in the experiment on LZK it was 0%; with MAK it was 44%; in the experiment with MAP3K15, 0%; in the experiment with MAP3K1, 12%. The “%Inh” value in the experiment on MAP3K2 was found to be 33%; with MAP3K3, 0%; in the experiment with MAP3K4, 0%; in the experiment on MAP4K2, 27%; with MAP4K3, 4%; with MAP4K4, 37%. The “%Inh” value in the experiment with MAP4K5 and in the experiment on MAPKAPK2 was 0% each time.
Take `CC(=O)c1c(-c2ccncc2)[nH]c(-c2ccncc2)c1C` [GW493036]: the “%Inh” value with LCK was 0%; in the experiment on LIMK1, 0%; with LIMK2, 1%; with LKB1, 0%; with LOK, 0%; with LRRK2 it was 26%. For the same compound, the “%Inh” value was determined as 0% with LTK; 0% with LYN; 42% in the experiment on LZK; 34% in the experiment on MAK; 0% in the experiment on MAP3K15; 5% in the experiment with MAP3K1. In addition, the “%Inh” value in the experiment on MAP3K2 came to 0%; in the experiment on MAP3K3, 0%; in the experiment with MAP3K4, 9%; in the experiment on MAP4K2 it was 0%; in the experiment with MAP4K3, 0%; with MAP4K4 it was 16%. For the same compound, the entries for the “%Inh” value in the experiment on MAP4K5 and with MAPKAPK2 were 0% and 23%, respectively.
For `O=C(NOCC1CC1)c1cc(Br)c(F)c(F)c1Nc1ccc(I)cc1Cl`, the “%Inh” value in the experiment with LCK is given as 0%; in the experiment on LIMK1, 0%; in the experiment with LIMK2 it was 0%; in the experiment on LKB1 it was 7%; in the experiment on LOK it was 2%; in the experiment with LRRK2, 0%. Also, the “%Inh” value with LTK was determined as 0%; in the experiment with LYN it was 9%; in the experiment on LZK, 9%; with MAK, 37%; with MAP3K15 it was 0%; with MAP3K1, 0%. In addition, the “%Inh” value in the experiment on MAP3K2, in the experiment with MAP3K3, in the experiment on MAP3K4, in the experiment with MAP4K2, in the experiment on MAP4K3 and with MAP4K4 was 0% throughout. The “%Inh” value in the experiment with MAP4K5 and in the experiment with MAPKAPK2 was 0% each time.
